Among all 230,000 compounds or so, about 1,500 (0.65%) were called active.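 The calls were made as follows: active = pattern-corrected inhibition of lipid staining of at least 50% with the nuclear-stain viability signal not falling by more than 50%; inactive = the rest, inconclusive results apart.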 Many of the other results were omitted from the sample, so actives are more common in it than they were.

The nature of this experiment: inhibitors of triacylglycerol accumulation, primary screen, cell-based, uHTS, fluorescence, H9c2 (AID 651582).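 As to inhibition: 0% = DMSO wells and 100% = triacsin C control wells.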 Conditions: H9c2 cells, Nile Red lipid (TAG) fluorescence, at 12.5 µM, cells loaded with 200 µM oleic acid; DAPI nuclei signal change (viability), lower = more cytotoxic: measured here: DAPI nuclei count viability; inhibition: stronger effect = higher value.
What is called inhibition is the relative decrease from the control value, in per cent. As to `CCCCCCCCNS(=O)(=O)CCNC1CCCCC1`, the DAPI nuclei signal change (viability), lower = more cytotoxic was -4.65% and the inhibition was 5.91% (inactive).

As to `CC1(c2ccccc2)CC(C)(C)N(C(=O)c2cc([N+](=O)[O-])cc([N+](=O)[O-])c2)c2ccccc21` (stereo not given), the DAPI nuclei signal change (viability), lower = more cytotoxic was -2.38% and the inhibition is 54.1% (active).

Take `COc1cc(C(=O)NCC(c2ccco2)N2CCCC2)ccc1OCc1ccccc1` (stereo not given): the DAPI nuclei signal change (viability), lower = more cytotoxic was 9.22% and the inhibition was 5.54% (inactive).

In the case of `Cc1ccc(/C=N/NC(=O)CN2CCN(Cc3ccccc3)CC2)s1`, the DAPI nuclei signal change (viability), lower = more cytotoxic stood at 1.3% and the inhibition is 2.92% (inactive).

Regarding `NC(=O)c1ncn([C@@H]2O[C@H](CNCc3cnc(N4CCOCC4)s3)[C@@H](O)[C@H]2O)n1`, the DAPI nuclei signal change (viability), lower = more cytotoxic is -1.13% and the inhibition is 2.87% (inactive).

As for `O=C(Cc1ccccc1)N1CCN(S(=O)(=O)c2ccc([N+](=O)[O-])cc2)CC1`, the DAPI nuclei signal change (viability), lower = more cytotoxic was found to be -3.05% and the inhibition is -0.872% (inactive).

Turning to `CCN(C(=O)COC(=O)c1cc(S(=O)(=O)N2CCc3ccccc32)ccc1OC)C1CCS(=O)(=O)C1` (stereo not given), the DAPI nuclei signal change (viability), lower = more cytotoxic is -4.55% and the inhibition was 3.02% (inactive).

On to `CNc1cncc(-c2ccc(NS(C)(=O)=O)cc2)n1`, for which the DAPI nuclei signal change (viability), lower = more cytotoxic is -24.4% and the inhibition is 24.8% (inactive).

In the case of `COc1ccccc1-c1nn(Cc2ccccc2)cc1C(=O)N1CCN(c2ncccn2)CC1`, the DAPI nuclei signal change (viability), lower = more cytotoxic is -19.5% and the inhibition was 12.4% (inactive).

Turning to `COc1ccc(Cl)cc1NC(=O)CN(C)C(=O)c1cc(-c2cccs2)nn1-c1ccccc1`, the DAPI nuclei signal change (viability), lower = more cytotoxic worked out at 3.57% and the inhibition was 2.51% (inactive).

Regarding `Cc1onc(NC(=O)c2ccc([N+](=O)[O-])o2)c1Br`, the DAPI nuclei signal change (viability), lower = more cytotoxic was -38.7% and the inhibition is 59.1% (active).

Turning to `Cc1cccc(OCC(=O)OCC(=O)Nc2ccc(Cl)cn2)c1`, the DAPI nuclei signal change (viability), lower = more cytotoxic turned out to be 5.47% and the inhibition was -14.4% (inactive).

With `Cc1onc(-c2c(F)cccc2Cl)c1C(=O)OCC(=O)N1C(C)CCCC1C` (stereo not given), the DAPI nuclei signal change (viability), lower = more cytotoxic amounted to -2.4% and the inhibition was 8.89% (inactive).

`CC(=O)c1ccc(Oc2cc(C)nc(-n3nc(C)cc3C)n2)cc1`: the DAPI nuclei signal change (viability), lower = more cytotoxic was -32.4% and the inhibition is 61.3% (active).

Consider `Cc1ccn(CC(=O)NC2CCCN(Cc3ccccc3F)C2)n1` (stereo not given), for which the DAPI nuclei signal change (viability), lower = more cytotoxic is 1.69% and the inhibition is -15.9% (inactive).

On to `COc1ccc(C(=O)Nc2nc(-c3ccc(OC)cc3)c(-c3ccc([N+](=O)[O-])cc3)s2)cc1`, for which the DAPI nuclei signal change (viability), lower = more cytotoxic was -4.41% and the inhibition is 61.8% (active).

On to `CCS(=O)(=O)c1cc([N+](=O)[O-])c(Sc2ccccc2N)s1`, for which the DAPI nuclei signal change (viability), lower = more cytotoxic is -4.87% and the inhibition is 14.6% (inactive).

With `CCOc1ccc(CN2CCN(Cc3ccc4cc(F)ccc4n3)CC2CCO)cc1` (stereo not given), the DAPI nuclei signal change (viability), lower = more cytotoxic was 1.54% and the inhibition was 7.07% (inactive).

As for `COc1ccc(S(=O)(=O)N2CCCCC2c2cc(C(=O)NCc3ccc(F)cc3)no2)cc1` (stereo not given), the DAPI nuclei signal change (viability), lower = more cytotoxic was -7.14% and the inhibition is 11.8% (inactive).

Regarding `COC(=O)c1ccc(C)c(NC(=O)Cn2c(C)csc2=O)c1`, the DAPI nuclei signal change (viability), lower = more cytotoxic was 5.24% and the inhibition was -8.36% (inactive).

Take `COc1ccc(CNC(=O)C[C@H]2C[C@H](C(=O)N3CCOCC3)[C@@]3(CCC4CCCC4)c4[nH]c5ccc(Cl)cc5c4CCN3C2=O)cc1OC`: the DAPI nuclei signal change (viability), lower = more cytotoxic was 0.251% and the inhibition was 63.8% (active).

On to `COc1ccc(OC)c(NC(=O)C2CCCN2S(=O)(=O)c2ccc3c(c2)CC(C)N3C(C)=O)c1` (stereo not given), for which the DAPI nuclei signal change (viability), lower = more cytotoxic was -10.6% and the inhibition is -4.08% (inactive).

On to `CCN(CC)S(=O)(=O)c1ccc(N2CCOCC2)c(NC(=O)c2ccc(=O)n(C)n2)c1`, for which the DAPI nuclei signal change (viability), lower = more cytotoxic was -1.89% and the inhibition is 5.11% (inactive).

`O=C(Nc1nc2ccc([N+](=O)[O-])cc2s1)c1ccncc1`: the DAPI nuclei signal change (viability), lower = more cytotoxic came to 12.5% and the inhibition is -10.5% (inactive).

In the case of `Cc1nc2ccc(C(=O)O)cc2[nH]1`, the DAPI nuclei signal change (viability), lower = more cytotoxic is 7.29% and the inhibition is -10.7% (inactive).

For `CC1(C)CC(=O)C=C(c2ccccc2CO)C1=O`, the DAPI nuclei signal change (viability), lower = more cytotoxic is -1.17% and the inhibition was -16.1% (inactive).

As to `COc1ccc(S(=O)(=O)N(C)C)cc1NC(=O)COC(=O)c1n[nH]c2ccccc12`, the DAPI nuclei signal change (viability), lower = more cytotoxic is -4.57% and the inhibition is 4.68% (inactive).

Consider `COC(=O)Nc1nc2ccc(Sc3ccccc3)cc2[nH]1`, for which the DAPI nuclei signal change (viability), lower = more cytotoxic is -43.5% and the inhibition was 58.7% (active).

As to `Cc1cc(N/N=C\c2ccc(Br)cc2)nc(-n2nc(C)cc2C)n1`, the DAPI nuclei signal change (viability), lower = more cytotoxic was -21.7% and the inhibition was 59% (active).

For `CC(=O)Nc1ccc(C(=O)Nc2cc(S(=O)(=O)N3CCOCC3)ccc2N2CCOCC2)cc1`, the DAPI nuclei signal change (viability), lower = more cytotoxic came to 4.58% and the inhibition is -8.64% (inactive).

Take `Cc1c(NS(=O)(=O)c2cccc(C(=O)Nc3ccc(SC(F)F)cc3)c2)c(=O)n(-c2ccccc2)n1C`: the DAPI nuclei signal change (viability), lower = more cytotoxic turned out to be -2.02% and the inhibition was -3.28% (inactive).

Consider `COC(=O)C1C(=O)c2c([nH]c(C(=O)OCCSC)c2C)CC1C` (stereo not given), for which the DAPI nuclei signal change (viability), lower = more cytotoxic is -3.66% and the inhibition is 1.54% (inactive).

For `O=[N+]([O-])c1cccc(C=NN=Cc2ccccc2O)c1`, the DAPI nuclei signal change (viability), lower = more cytotoxic amounted to -6.09% and the inhibition was 3.14% (inactive).

Take `COc1cc(Cl)c(C)cc1NC(=O)CSc1nnc(CN2CCCC2)o1`: the DAPI nuclei signal change (viability), lower = more cytotoxic is 4.62% and the inhibition is 1.12% (inactive).

In the case of `O=C(CSc1c2c(nc3ccc(Cl)cc13)CCCC2)NCc1ccco1`, the DAPI nuclei signal change (viability), lower = more cytotoxic was 13.7% and the inhibition is 2.61% (inactive).

`CC(C)n1cnc2c(Nc3cccc(Cl)c3)nc(N(CCO)CCCO)nc21`: the DAPI nuclei signal change (viability), lower = more cytotoxic is -20.3% and the inhibition is 56.1% (active).

For `CCOC(=O)C1CCCN(C(=O)c2ccc(C)c(S(=O)(=O)N3CCCCC3)c2)C1` (stereo not given), the DAPI nuclei signal change (viability), lower = more cytotoxic was 0.656% and the inhibition is -11.3% (inactive).

For the compound `CC(=O)NC12CC3CC(C1)CC(C(=O)N1CCN(C(=O)c4ccco4)CC1)(C3)C2`, the DAPI nuclei signal change (viability), lower = more cytotoxic worked out at 0.13% and the inhibition is -4.34% (inactive).

Regarding `COc1ccc(NC(=O)CN(C)CC(=O)Nc2cccc(C(F)(F)F)c2)cc1`, the DAPI nuclei signal change (viability), lower = more cytotoxic came out at 6.16% and the inhibition is -9.17% (inactive).

Consider `c1ccc(Cn2nnc3c(NCC4CC4)ncnc32)cc1`, for which the DAPI nuclei signal change (viability), lower = more cytotoxic was -8.3% and the inhibition is 23.9% (inactive).

Values taken from PubChem BioAssay AID651582 (Sanford-Burnham Center for Chemical Genomics, 2012).
